According to PubChem BioAssay AID1159580 (chemical genetic matrix, 2015):
Screen size: about 5,500 compounds; about 2,000 (36%) were called active. About 18% were inconclusive and are not listed. The list shows a part of the results. A number with no mark means an inactive call. Cut-off read from the data, not from the text of the source: active = normalized growth mostly below about 0.91 (no sharp cut-off); inconclusive = no clear call, values can overlap the other calls; inactive = mostly above about 0.92.

Assay: chemical genetic growth profiling, strain panel (AID 1159580);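 note: tested at 20 µM; growth read once vehicle control cultures reached saturation at 30 °C; 1 = growth at the plate median or of vehicle wells; lower values mean less growth of the strain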
Conditions: S. cerevisiae deletion strains, growth OD
[1] = locus YHR030C, strain SLT2, hits give low values
[2] = locus YJL095W, strain BCK1, hits give low values
[3] = locus YBR021W, strain FUR4, hits give low values
[4] = locus YBR229C, strain ROT2, hits give low values
[5] = locus YCL029C, strain bik1, hits give low values
[6] = locus YDL035C, strain GPR1, hits give low values
[7] = locus YDL074C, strain BRE1, hits give low values
[8] = locus YDL101C, strain DUN1, hits give low values
[9] = locus YDL185W, strain tfp1, hits give low values
[10] = locus YDL192W, strain arf1, hits give low values
[11] = locus YDR101C, strain arx1, hits give low values
[12] = locus YDR162C, strain NBP2, hits give low values
[13] = locus YDR318W, strain mcm21, hits give low values
[14] = locus YDR388W, hits give low values
[15] = locus YDR502C, strain sam2, hits give low values
[16] = locus YER110C, hits give low values
[17] = locus YER155C, strain BEM2, hits give low values
[18] = locus YER167W, strain BCK2, hits give low values
[19] = locus YGL078C, strain dbp3, hits give low values
[20] = locus YGL086W, strain mad1, hits give low values
[21] = locus YGL248W, strain PDE1, hits give low values
[22] = locus YGR078C, strain PAC10, hits give low values
[23] = locus YGR135W, strain pre9, hits give low values
[24] = locus YGR252W, strain gcn5, hits give low values
[25] = locus YHR079C, strain IRE1 (second series), hits give low values
[26] = locus YHR094C, strain hxt1, hits give low values
[27] = locus YHR129C, strain ARP1, hits give low values
[28] = locus YHR200W, strain rpn10, hits give low values
[29] = locus YIL066C, strain RNR3, hits give low values
[30] = locus YIL073C, strain SPO22, hits give low values
[31] = locus YIL125W, strain kgd1, hits give low values
[32] = locus YIR030C, strain dcg1, hits give low values
[33] = locus YJL134W, strain LCB3, hits give low values
[34] = locus YJL168C, strain set2, hits give low values
[35] = locus YJL187C, strain SWE1 (second series), hits give low values
[36] = locus YJR043C, strain POL32, hits give low values
[37] = locus YKL009W, strain mrt4, hits give low values
[38] = locus YKL068W, hits give low values
[39] = locus YKL085W, strain MDH1 (second series), hits give low values
[40] = locus YKL085W, strain MDH1, hits give low values
[41] = locus YKR001C, strain vps1, hits give low values
[42] = locus YLR039C, strain RIC1, hits give low values
[43] = locus YLR058C, strain SHM2, hits give low values
[44] = locus YLR102C, strain apc9, hits give low values
[45] = locus YLR268W, strain sec22, hits give low values
[46] = locus YLR371W, strain rom2, hits give low values
[47] = locus YLR418C, strain cdc73, hits give low values
[48] = locus YML016C, strain PPZ1, hits give low values
[49] = locus YML032C, strain rad52, hits give low values
[50] = locus YML124C, strain tub3, hits give low values
[51] = locus YMR078C, strain ctf18, hits give low values
[52] = locus YMR223W, strain ubp8, hits give low values
[53] = locus YMR307W, strain GAS1, hits give low values
[54] = locus YNL067W, strain RPL9B, hits give low values
[55] = locus YNL153C, strain GIM3, hits give low values
[56] = locus YNL233W, strain BNI4, hits give low values
[57] = locus YNL250W, strain rad50, hits give low values
[58] = locus YNL271C, strain bni1, hits give low values
[59] = locus YNL298W, strain CLA4, hits give low values
[60] = locus YNL307C, strain MCK1, hits give low values
[61] = locus YNR052C, strain pop2, hits give low values
[62] = locus YOL147C, strain pex11, hits give low values
[63] = locus YOR061W, strain CKA2, hits give low values
[64] = locus YOR069W, strain VPS5, hits give low values
[65] = locus YOR136W, strain idh2, hits give low values
[66] = locus YOR144C, strain elg1, hits give low values
[67] = locus YOR184W, strain ser1, hits give low values
[68] = locus YOR316C, strain cot1, hits give low values
[69] = locus YPR119W, strain clb2, hits give low values
[70] = locus YPR141C, strain kar3, hits give low values
[71] = locus YPR163C, strain tif3, hits give low values
[72] = locus YPR167C, strain met16, hits give low values
[73] = strain wtn01, hits give low values

`CS(=O)(=O)c1ccc([C@@H](O)[C@H](CF)NC(=O)C(Cl)Cl)cc1` gave a normalized growth [1] of 1.03, a normalized growth (locus YHR079C, strain IRE1, hits give low values) of 0.953 and a normalized growth [2] of 0.973. The normalized growth (locus YJR066W, strain TOR1, hits give low values) was 0.956, the normalized growth (locus YLR113W, strain HOG1, hits give low values) was 0.935 and the normalized growth (locus YNL183C, strain NPR1, hits give low values) was 0.909. For the same molecule, the normalized growth (locus YOR231W, strain MKK1, hits give low values) was 0.969 and the normalized growth (locus YPL256C, strain CLN2, hits give low values) was 0.943.

`Cc1cc(=O)c2c(o1)-c1c(cc(O)c(O)c1C(=O)O)OC2` showed a normalized growth [3] of 0.96, a normalized growth [4] of 0.996 and a normalized growth [5] of 1.03. The normalized growth [6] was 1, the normalized growth [7] was 0.984 and the normalized growth [8] was 1. It also gave a normalized growth (locus YDL134C, strain PPH21, hits give low values) of 1, a normalized growth [9] of 1.01 and a normalized growth [10] of 1.01. It also gave a normalized growth [11] of 1.01, a normalized growth (locus YDR150W, strain NUM1, hits give low values) of 0.97 and a normalized growth [12] of 0.987. It also gave a normalized growth [13] of 1.01, a normalized growth [14] of 1.01 and a normalized growth [15] of 1.03. The normalized growth (locus YEL061C, strain CIN8, hits give low values) was 1, the normalized growth [16] was 1.03 and the normalized growth [17] was 1.01. For the same molecule, the normalized growth [18] was 1.02, the normalized growth [19] was 1.02 and the normalized growth [20] was 1.02. The normalized growth [21] was 0.996, the normalized growth [22] was 0.991 and the normalized growth [23] was 1.02. The normalized growth [24] was 0.997, the normalized growth [1] was 1.01 and the normalized growth [25] was 1.01. The normalized growth [26] was 1.02, the normalized growth [27] was 1.01 and the normalized growth [28] was 1.03. For the same molecule, the normalized growth [29] was 0.99, the normalized growth [30] was 1.05 and the normalized growth [31] was 1.03. For the same molecule, the normalized growth [32] was 1.02, the normalized growth [2] was 0.998 and the normalized growth [33] was 1.01. It also gave a normalized growth [34] of 1.02, a normalized growth [35] of 1.02 and a normalized growth [36] of 0.997. The normalized growth [37] was 1.03, the normalized growth [38] was 1.01 and the normalized growth [39] was 1.01. The normalized growth [40] was 1.01, the normalized growth [41] was 1.02 and the normalized growth [42] was 0.973. It also gave a normalized growth [43] of 1.01, a normalized growth [44] of 1.01 and a normalized growth (locus YLR262C, strain YPT6, hits give low values) of 1.02. For the same molecule, the normalized growth [45] was 1.02, the normalized growth (locus YLR330W, strain CHS5, hits give low values) was 0.991 and the normalized growth (locus YLR342W, strain FKS1 (second series), hits give low values) was 0.966. It also gave a normalized growth [46] of 1.03, a normalized growth [47] of 1.05 and a normalized growth [48] of 0.998. For the same molecule, the normalized growth [49] was 1.01, the normalized growth [50] was 1.01 and the normalized growth [51] was 1.02. For the same molecule, the normalized growth [52] was 1.01, the normalized growth (locus YMR263W, strain SAP30, hits give low values) was 1 and the normalized growth [53] was 0.935. The normalized growth [54] was 0.987, the normalized growth [55] was 1 and the normalized growth [56] was 1.02. For the same molecule, the normalized growth [57] was 1.03, the normalized growth [58] was 1.02 and the normalized growth [59] was 1.03. It also gave a normalized growth [60] of 1.02, a normalized growth [61] of 1.02 and a normalized growth (locus YOL006C, strain TOP1, hits give low values) of 0.969. It also gave a normalized growth (locus YOL012C, strain htz1) of 0.545, a normalized growth [62] of 1.02 and a normalized growth [63] of 1.01. It also gave a normalized growth [64] of 1, a normalized growth [65] of 1.03 and a normalized growth [66] of 1.01. For the same molecule, the normalized growth [67] was 1.03, the normalized growth [68] was 1.01 and the normalized growth (locus YPL055C, strain LGE1, hits give low values) was 1.01. It also gave a normalized growth [69] of 1.01, a normalized growth [70] of 1.02 and a normalized growth [71] of 1.01. It also gave a normalized growth [72] of 1.03 and a normalized growth [73] of 1.02.

For `Cc1cc(=O)c2c(O)c3c(cc2o1)OCC(C)CC3` (stereo not given), the normalized growth [3] was 0.993, the normalized growth [4] was 0.981 and the normalized growth [5] was 0.912. The normalized growth [6] was 0.954, the normalized growth [7] was 0.818 and the normalized growth [8] was 0.898. The normalized growth [9] was 0.915, the normalized growth [10] was 0.848 (active) and the normalized growth [11] was 0.896 (active). For the same molecule, the normalized growth [12] was 0.885, the normalized growth [13] was 0.858 (active) and the normalized growth [14] was 0.909 (active). For the same molecule, the normalized growth [15] was 0.858 (active), the normalized growth [16] was 0.893 (active) and the normalized growth [17] was 0.849 (active). For the same molecule, the normalized growth [18] was 0.961, the normalized growth [19] was 0.936 and the normalized growth [20] was 0.846 (active). The normalized growth [21] was 0.881 (active), the normalized growth [22] was 0.8 (active) and the normalized growth [23] was 0.806 (active). The normalized growth [24] was 0.689 (active), the normalized growth [25] was 0.925 (active) and the normalized growth [26] was 0.926. The normalized growth [27] was 0.926, the normalized growth [28] was 0.868 (active) and the normalized growth [29] was 0.941. The normalized growth [30] was 0.796, the normalized growth [31] was 0.924 (active) and the normalized growth [32] was 0.912 (active). For the same molecule, the normalized growth [2] was 0.815, the normalized growth [33] was 0.969 and the normalized growth [34] was 0.914 (active). For the same molecule, the normalized growth [35] was 0.908, the normalized growth [36] was 0.966 and the normalized growth [37] was 0.897. For the same molecule, the normalized growth [38] was 0.921 (active), the normalized growth [39] was 0.942 and the normalized growth [40] was 0.942. The normalized growth [41] was 0.797 (active), the normalized growth [42] was 0.673 (active) and the normalized growth [43] was 0.926. The normalized growth [44] was 0.928, the normalized growth [45] was 0.914 and the normalized growth [46] was 0.821 (active). For the same molecule, the normalized growth [47] was 0.591 (active), the normalized growth [48] was 0.976 and the normalized growth [49] was 0.881 (active). The normalized growth [50] was 0.91 (active), the normalized growth [51] was 0.899 (active) and the normalized growth [52] was 0.879 (active). The normalized growth [53] was 0.588 (active), the normalized growth [54] was 0.919 and the normalized growth [55] was 0.704 (active). The normalized growth [56] was 0.826 (active), the normalized growth [57] was 0.902 and the normalized growth [58] was 0.922. For the same molecule, the normalized growth [59] was 0.929, the normalized growth [60] was 0.719 (active) and the normalized growth (locus YNL322C, strain KRE1, hits give low values) was 0.923 (active). For the same molecule, the normalized growth [61] was 0.932, the normalized growth (locus YOL012C, strain htz1) was 1.02 and the normalized growth [62] was 0.887 (active). For the same molecule, the normalized growth [63] was 0.98, the normalized growth [64] was 0.96 and the normalized growth [65] was 0.915 (active). The normalized growth [66] was 0.91 (active), the normalized growth [67] was 0.725 (active) and the normalized growth [68] was 0.918 (active). The normalized growth [69] was 0.914 (active), the normalized growth [70] was 0.918 and the normalized growth [71] was 0.855 (active). For the same molecule, the normalized growth [72] was 0.868 (active) and the normalized growth [73] was 0.897 (active).
